Screening data deposited in PubChem BioAssay by National Center for Advancing Translational Sciences (NCATS).
D2 ag-1: D2 dopamine receptor (human) agonism | activation, % at 2 µM | P14416 | AID 485358 | HEK293 T-REx D2 cells, calcium flux agonist mode | 0.53% of 340,000 active;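 active = activation over 3 SD above normal in the single-dose calcium agonist read, cut at about 30% in these data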
Target sequence (P14416 whole entry, looked up): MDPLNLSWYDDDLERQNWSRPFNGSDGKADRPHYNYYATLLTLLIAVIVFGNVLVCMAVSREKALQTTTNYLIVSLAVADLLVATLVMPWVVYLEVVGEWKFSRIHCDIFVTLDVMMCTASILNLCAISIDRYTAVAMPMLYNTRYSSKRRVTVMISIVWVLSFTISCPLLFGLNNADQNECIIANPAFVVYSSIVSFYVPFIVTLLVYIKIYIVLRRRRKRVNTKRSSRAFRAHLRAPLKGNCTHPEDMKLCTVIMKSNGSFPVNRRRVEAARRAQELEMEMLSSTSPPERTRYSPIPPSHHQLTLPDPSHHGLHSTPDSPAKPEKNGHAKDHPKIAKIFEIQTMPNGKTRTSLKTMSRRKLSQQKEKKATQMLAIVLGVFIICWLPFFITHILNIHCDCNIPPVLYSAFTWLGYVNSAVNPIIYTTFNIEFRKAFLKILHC
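HEK293 Trex D2 cells, tetracycline-induced, o/n 30 C 5% CO2; no-wash Ca dye, RT 30–90 min; 10-cycle baseline, 23 nl cpd added, kinetic Ca read 180 s; agonist hits = positive Ca response.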
D2 PAM-1: human D2 receptor positive allosteric modulation | P14416 | DiscoveRx D2 beta-arrestin cells, luminescence, 90 min; 100% = 57 uM dopamine signal | potentiation, % (test concentration not listed) | 0.23% of 360,000 active | AID 624464; in the data active = potentiation above about 50%; inconclusive = mostly about 30% to 49%
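D2 cells co-treated with compound plus 50 nM dopamine (EC20) for 90 min at 37 deg C to detect potentiation. Beta-arrestin recruitment was read as enzyme-fragment luminescence after 1 h at ambient temperature. Full response was set by 57 uM dopamine.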
D2 PAM-2: positive allosteric modulators of human D2 dopamine receptor; P14416; HEK293 T-REx D2, calcium flux, EC20 dopamine potentiation; potentiation, % at 10 µM; 0.34% of 340,000 active;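 active = potentiation over 3 SD above the plate norm, cut at about 30% in these data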
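Cells plated with tetracycline inducer and held overnight at 30 C; calcium dye loaded 30–90 min at room temperature; baseline taken, compound added and read 180 s; EC20 dopamine then added and read 180 s.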
D2 ag-2: activates the human D2 dopamine receptor | DiscoveRx PathHunter D2 beta-arrestin, luminescence, 90 min; 100% = 57 uM dopamine signal | 0.084% of 360,000 active | activation, % (test concentration not listed) | AID 624465 | P14416; in the data active = activation above about 40%; inconclusive = between about 15% and that limit
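DiscoveRx PathHunter D2 beta-arrestin cells (2,100/well) attached overnight, then compound-stimulated 90 min at 37 C in HBSS/10 mM HEPES/0.1% Tween-20 buffer; beta-galactosidase complementation read by luminescence after 1 h at ambient temperature. Dopamine 57 uM final (EC100) as control.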
D2 antag: antagonizes the human D2 dopamine receptor | inhibition, % at 10 µM | 2% of 340,000 active | HEK293 TREx D2 cells, calcium flux, dopamine EC80 | P14416; in the data active = inhibition above about 30%; inactive = below that, where a call was filed
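Compounds are added to dye-loaded, induced HEK293 T-REx cells coupled to calcium release via D2; after a 3 min kinetic read an EC80 dopamine stimulus is given and fluorescence is recorded for 3 more min.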
Of the large screens only hits and unclear results are named; the others gave an inactive call. Rows were chosen to be rich in hits. Some 2.4% of all compounds tested hit in one or more screens of this group.

COc1cc(NC(=O)CN2c3ccccc3S(=O)(=O)c3ccccc32)cc(OC)c1	none (no result: D2 PAM-1, D2 ag-2, D2 antag)
N/C(=N\N=C/c1ccc(F)cc1)N/N=C\c1ccc(F)cc1	D2 antag 40
COc1ccc(OC)c(CCNC(=O)CCc2cn(Cc3cc(C)ccc3C)c3ccccc23)c1	none (no result: D2 PAM-1, D2 ag-2, D2 antag)
O=C(NCc1ccc(Cl)cc1)C1CCCN(c2ncnc3onc(-c4ccc(F)cc4)c23)C1 (configuration not stated)	none (no result: D2 PAM-1, D2 ag-2, D2 antag)
CC(=O)Nc1nonc1-c1nc2ccccc2n1C	none
CCCN1CCN(CCNC(=O)Nc2ccccc2Cl)CC1	none
CCN(CC)CCNC(=O)C1c2cc(OC)c(OC)cc2C(=O)N(C)C1c1cccs1 (configuration not stated)	D2 antag 35 (no result: D2 PAM-2)
O=C(O)c1ccc(Nc2ncnc3ccccc23)cc1	D2 antag 31.7
COc1ccc(C(=O)NCC2(N3CCN(C)CC3)CCCCC2)cc1	none (no result: D2 PAM-1, D2 ag-2, D2 antag)
Cc1cc(=O)[nH]c(Nc2c(C)n(C)n(-c3ccccc3)c2=O)n1	none
O=Cc1c(C(=O)O)n(CC(=O)O)c2ccccc12	D2 PAM-1 69
COc1cc(/C=C2\CC/C(=C\c3cc(OC)c(O)c(OC)c3)C2=O)cc(OC)c1O	none
c1ccc(-c2noc(CN3CCN(c4ccccc4)CC3)n2)cc1	none (no result: D2 ag-1, D2 PAM-2, D2 antag)
COc1ccc(CN2CCN(Cc3cc4ccccc4o3)CC2CCO)c(F)c1 (configuration not stated)	none
COCC(=O)N1CCN(c2cccc(C(F)(F)F)c2)CC1	D2 antag 44
CCOC(=O)CCCSc1nnc(CCCCCN2C(=O)c3cccc4cccc(c34)C2=O)o1	none
COc1cccc(C2C(=O)N(C3CCCCC3)CC(=O)N2Cc2ccc(Cl)cc2)c1 (configuration not stated)	none (no result: D2 ag-1, D2 PAM-1, D2 ag-2, D2 antag)
S=C(NCc1ccc(Cl)cc1)NC1CCN(Cc2ccccc2)CC1	D2 antag 70.8
CN(/N=C/c1ccc(-c2ccc([N+](=O)[O-])cc2)o1)c1ccccc1	D2 ag-1 30
Cn1c2ccccc2c2c(C(=O)NCCCN3CCCC3=O)cn(C3CCCCC3)c(=O)c21	D2 PAM-2 32
Cc1ccc(SCC(=O)OCC(=O)N(C)CC(=O)Nc2ccccc2Cl)cc1C	D2 antag 33
CN(C)CCCOc1cccc(Cl)c1	none
Cc1ccc(NC(=O)c2cc(=O)n(Cc3ccccc3)c(=O)[nH]2)cc1C	D2 antag 34 (no result: D2 ag-1)
O=C(c1ccc(F)cc1)N1CCCC(N2CCN(Cc3ccc4c(c3)OCO4)CC2)C1 (configuration not stated)	none
CCOc1ccc(N=C2C(=O)Nc3ccc(C)c(Br)c32)cc1	D2 antag 42
N#CC1=C(N)OC2=C(CC/C2=C\c2ccc(F)cc2)C1c1ccc(F)cc1 (configuration not stated)	D2 ag-1 40, D2 antag 37 (no result: D2 PAM-1, D2 ag-2)
CCN(CC)S(=O)(=O)c1cccc(NC(=O)COC(=O)c2cc(=O)c3ccccc3o2)c1	D2 PAM-2 30.7
Cc1ccc(C)c(Cn2cnc3ccccc3c2=O)c1	none (no result: D2 PAM-1, D2 PAM-2, D2 ag-2, D2 antag)
CCN1C(=O)/C(=C\C=C\c2ccccc2[N+](=O)[O-])SC1=S	none
CCOc1cc(Cl)c(NC(=O)CC)cc1OCC	D2 antag 71
NS(=O)(=O)c1cccc(NC(=O)COC(=O)C2(c3cccc(F)c3)CCCC2)c1	D2 antag 50.8
Cc1cc(Nc2cccc(C(F)(F)F)c2)nc2ccc(NC(=O)c3ccc(N(C)C)cc3)cc12	none (no result: D2 PAM-1, D2 ag-2, D2 antag)
COC(=O)CC1Oc2ccc(Cl)cc2-n2cc(-c3ccc(C)cc3)nc21 (configuration not stated)	none (no result: D2 PAM-1, D2 ag-2, D2 antag)
COC(=O)[C@@H]1C[C@@H]2CC[C@@H](O)C[C@@H]2N1Cc1ccc(OC)cc1	D2 antag 39
OCCN1CCN(c2ncnc3nc[nH]c23)CC1	D2 antag 33.9
Cc1ccccc1C(=O)NNC(=O)c1ccoc1C	none (no result: D2 ag-1, D2 PAM-2, D2 antag)
COc1ccccc1N1CCN(C(=O)C2CC=CCC2C(=O)O)CC1 (configuration not stated)	D2 antag 32.9
CC(=O)c1ccc(N2CCN(C(=O)C3CCCN(S(=O)(=O)c4ccc(Br)s4)C3)CC2)cc1 (configuration not stated)	none (no result: D2 PAM-1, D2 ag-2, D2 antag)
Cc1ccc(NC(=O)COC(=O)c2ccc3c(c2)OCCO3)cc1	none
CCOc1ccc(C(=O)Nc2ccc(C(=O)OCc3cc(=O)n4nc(CC)sc4n3)cc2)cc1	none (no result: D2 PAM-1, D2 ag-2, D2 antag)
COc1ccccc1-c1ccc(SCC(=O)NCCc2ccccc2)nn1	D2 antag 48
O=C(NNC(=O)c1sccc1-n1cccc1)c1ccc(Cl)cc1	D2 antag 36
O=C(c1ccc(NS(=O)(=O)c2ccc(F)cc2)cc1)N1CCC1	D2 antag 42
CCC(C)Nc1nc2c(c(=O)n(C)c(=O)n2C)n1Cc1cccc(C)c1 (configuration not stated)	none
CC(C)c1ccc(NC(=O)CSc2nc3ccccc3nc2Cc2ccccc2)cc1	none (no result: D2 ag-1, D2 PAM-1, D2 ag-2, D2 antag)
O=C(COC(=O)c1cccs1)Nc1cccc(S(=O)(=O)N2CCOCC2)c1	D2 antag 36.4
Cc1cccc(N2CCN(CC(O)COc3ccccc3)CC2)c1 (configuration not stated)	none (no result: D2 ag-1, D2 PAM-2, D2 antag)
CC(Sc1nccn1C)C(=O)Nc1ccc(Cl)cn1 (configuration not stated)	D2 antag 48.9
Cc1cc(NC(=O)c2ccccc2F)nc2c1c(=O)oc1ccccc12	D2 PAM-2 41.6
CC1(C)OC2OC(C(=O)N/N=C/c3ccccc3F)C3OC(C)(C)OC3C2O1 (configuration not stated)	none
N/C(=N\OC(=O)c1ccc(Cl)cc1[N+](=O)[O-])c1ccccn1	D2 ag-2 63
CCc1cc2c(cc3c(=O)n(CC(=O)NC(C)C)nc(CC)n32)s1	none (no result: D2 PAM-1, D2 ag-2, D2 antag)
N=c1sccn1CC(=O)NCCc1ccc(Cl)cc1Cl	D2 antag 39.0
O=C(c1ccc(C(F)(F)F)cc1)C1CCCN(Cc2cccn2-c2ncccn2)C1 (configuration not stated)	none
CCOc1ccc(CNC(=O)CSc2nnc(C)c3c(C)n(-c4ccc(Cl)cc4)nc23)cc1	none (no result: D2 ag-1, D2 PAM-1, D2 ag-2, D2 antag)
O=C(Cc1ccccc1)NCC(=O)N1CCCC1	D2 antag 34.6
CCN1CCN(C(c2ccc(SC)cc2)c2c(O)cc(C)n(Cc3ccco3)c2=O)CC1 (configuration not stated)	none (no result: D2 PAM-1, D2 ag-2, D2 antag)
N#CC1(NC(=O)COC(=O)C2=COCCO2)CCCCC1	D2 antag 50
COc1ccc2c(c1)CC(C(=O)NCCCN1CCN(c3ccccc3F)CC1)CO2 (configuration not stated)	none (no result: D2 ag-1, D2 PAM-1, D2 ag-2, D2 antag)
O=C(COC(=O)c1ccc([N+](=O)[O-])o1)NC1CCS(=O)(=O)C1 (configuration not stated)	D2 PAM-1 inconclusive, D2 antag 33
